Screening data from PubChem BioAssay.
A selection: hits, their analogues and other compounds. The true share with any hit is near 6.8%.
Pf Dd2 inh – P. falciparum Dd2 growth inhibitors, primary screen, SYBR Green fluorescence, single dose replicates; AID 1159554, 2015; activity change, % at 10 µM; 94,000 tested, 2.3% active; 72 h; active compounds read low; in the data active means activity change below about -80%; inconclusive means no clear call, values can overlap the other calls
C diff HTS – C. difficile growth inhibitors, primary screen, HTS | Clostridium difficile clinical isolate growth, OD600, 24 h; active compounds read low | growth activity, negative = inhibition, % at 16 µg/mL (by protocol) | 86,000 tested, 0.25% active | AID 1259249, 2017;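 active means mean growth activity at or below -80% and every replicate also at or below -80%; inconclusive means mean at or below -80% but some replicate above -80%; inactive means mean growth activity above -80%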;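 further: 0% = DMSO wells and -100% = levofloxacin 16 µg/mL wells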
T cruzi growth-1 – T. cruzi intracellular proliferation inhibitors, primary screen, cell-based, beta-gal Tulahuen parasites, NIH3T3 host, luminescence | inhibition, % at 8.34 µM | 77,000 tested, 5.9% active | T. cruzi beta-gal in NIH3T3, GalScreen luminescence, 90 h;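 active means mean inhibition above about 93%, with at least 55% of replicates each passing it, limit read from the data, passing the limit was not always enough; inconclusive means only one of those two conditions holds; inactive means neither condition holds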
T cruzi growth-2 – T. cruzi intracellular proliferation inhibitors, confirmation, cell-based, NIH3T3 host, beta-gal parasite, luminescence, cherry-pick; T. cruzi beta-gal in NIH3T3, GalScreen luminescence, 90 h; 5,600 tested, 72% active; shares compounds with T cruzi growth-1; inhibition, % at 8.35 µM;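 active means mean replicate inhibition above about 95% and at least 55% of replicates individually reaching it, limit read from the data; inconclusive means only one of the two criteria is met; inactive means neither criterion is met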
T cruzi growth-3 – inhibitors of intracellular T. cruzi replication, confirmation, NIH3T3 host cells, beta-gal parasites, cherry-pick, set 2 | shares compounds with T cruzi growth-1 | T. cruzi beta-gal in NIH3T3, GalScreen luminescence, 90 h | inhibition, % at 2.09 µM | 5,600 tested, 21% active | AID 651740, 2012;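 active means mean inhibition above about 95%, with at least 55% of replicates also reaching it, limit read from the data; inconclusive means meets just one of the two conditions; inactive means meets neither condition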;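 further: plate controls were neutral control median for no effect and positive control median for full effect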
3T3 cytotox – cytotoxicity in mouse NIH/3T3 fibroblasts, confirmation, cytotoxicity control for T. cruzi proliferation inhibitor project, cell-based, cherry-pick, single point. shares compounds with T cruzi growth-1. NIH/3T3 viability, CellTiter-Glo ATP luminescence, 90 h. cytotoxicity (signal decrease), % at 8.35 µM. 5,600 tested, 14% active. AID 651742, 2012;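 active means mean signal decrease across replicates above about 35% based on untreated-well scatter, with enough replicates individually passing, limit read from the data; inconclusive means no rule stated though some were filed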;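 further: 0% = median of neutral control wells and 100% = median of positive control wells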
NIH3T3 tox 2 – NIH/3T3 fibroblast cytotoxicity, confirmation, cytotoxicity control, cell-based, cherry-pick, single point, set 2. shares compounds with T cruzi growth-1. NIH/3T3 viability, CellTiter-Glo ATP luminescence, 90 h. inhibition, % at 24.9 µM. 5,600 tested, 56% active. AID 651744, 2012;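 active means mean loss of cell viability signal at or above a set limit, and enough replicates individually reaching it; inconclusive means meets only the mean limit or only the replicate share; inactive means meets neither condition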;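 further: 0% = median of neutral control wells and 100% = median of positive control wells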
* = called active by the depositor; ? = inconclusive; . = not tested or not shown.

SMILES | Pf Dd2 inh | C diff HTS | T cruzi growth-1 | T cruzi growth-2 | T cruzi growth-3 | 3T3 cytotox | NIH3T3 tox 2
COc1cccc(S(=O)(=O)N(C)C[C@@H]2Oc3cc(C#CCC(C)C)ccc3S(=O)(=O)N([C@H](C)CO)C[C@H]2C)c1 | ? | 4 | 61 | . | . | . | .
C[C@@H]1CN([C@@H](C)CO)C(=O)c2cc(NS(=O)(=O)c3cccs3)ccc2O[C@@H](C)CCCCO[C@@H]1CN(C)Cc1ccc(C(F)(F)F)cc1 | -67 | 0 | ? | 102* | 118* | -24 | 63*
Cc1noc(C)c1NC(=O)Nc1ccc2c(c1)C(=O)N([C@@H](C)CO)C[C@@H](C)[C@@H](CN(C)C(=O)Nc1ccc(F)cc1)OCCCC[C@@H](C)O2 | -24 | 4 | 27 | . | . | . | .
C[C@@H]1CN([C@H](C)CO)C(=O)c2cc(NC(=O)c3ccccc3)ccc2O[C@@H](C)CCCCO[C@H]1CN(C)C(=O)NC1CCCCC1 | -17 | -7 | 51 | . | . | . | .
CCCC#Cc1cnc2c(c1)C(=O)N([C@H](C)CO)C[C@@H](C)[C@H](CN(C)Cc1ccccc1F)O2 | -48 | -3 | 51 | . | . | . | .
C[C@H]1CN([C@@H](C)CO)S(=O)(=O)c2ccc(C#CCC3CCCC3)cc2O[C@H]1CN(C)C(=O)CN(C)C | -69 | 1 | 107 | . | . | . | .
COc1ccc(C#Cc2ccc([C@H]3[C@@H](CO)N4CCCCN(C(=O)c5ccncc5)C[C@H]34)cc2)cc1 | -51 | -14 | 101* | 102* | 63 | 26 | 106*
CCCNC(=O)N(C)C[C@H]1Oc2cc(C#CCC(C)C)ccc2S(=O)(=O)N([C@@H](C)CO)C[C@@H]1C | -27 | -9 | 106* | 100* | 31 | 16 | 28*
Cc1ccc(S(=O)(=O)Nc2ccc3c(c2)C(=O)N([C@H](C)CO)C[C@@H](C)[C@H](CN(C)S(=O)(=O)c2ccccc2)OCCCC[C@H](C)O3)cc1 | -44 | -11 | 105* | 108* | 73 | -12 | 1
COc1ccc(CN(C)C[C@H]2Oc3ccc(NC(=O)C4CC4)cc3C(=O)N([C@H](C)CO)C[C@H]2C)cc1 | 12 | -2 | -16 | . | . | . | .
COc1ccc(S(=O)(=O)Nc2ccc3c(c2)CC(=O)N([C@H](C)CO)C[C@H](C)[C@H](CN(C)S(=O)(=O)c2ccc(F)cc2)O3)cc1 | -75 | 18 | 19 | . | . | . | .
C[C@H](CO)N1C[C@H](C)[C@H](CN(C)Cc2ccc(C(F)(F)F)cc2)Oc2ccc(NS(=O)(=O)c3ccccc3)cc2C1=O | 0 | 13 | 104* | 76 | 70 | -9 | 11
C[C@H](CO)N1C[C@H](C)[C@@H](CN(C)CC2CCCC2)Oc2ncc(C#CCc3ccccc3)cc2C1=O | -87* | 9 | 97* | 101* | 106* | ? | 104*
C[C@@H]1CCCCO[C@@H](CN(C)S(C)(=O)=O)[C@H](C)CN([C@H](C)CO)C(=O)c2cc(NC(=O)CCC(F)(F)F)ccc2O1 | 24 | 0 | 41 | . | . | . | .
COc1ccc2c3c([nH]c2c1)[C@H](CO)N(Cc1nccs1)CC31CN(Cc2nccs2)C1 | 7 | 5 | . | . | . | . | .
O=C(CN1CCOCC1)N1CCCCN2[C@@H](CO)[C@@H](c3ccc(C#Cc4ccccc4)cc3)[C@@H]2C1 | 4 | 8 | 98* | 92 | 59 | 28 | 103*
O=C(NC1CCCC1)N1CCCCN2[C@H](CO)[C@@H](c3ccc(-c4ccncc4)cc3)[C@H]2C1 | 3 | -6 | 73 | . | . | . | .
CO[C@@H]1CN(C)C(=O)c2cc(NS(C)(=O)=O)ccc2OC[C@@H](C)NC[C@@H]1C | -43 | -3 | . | . | . | . | .
COc1cccc(C#Cc2ccc3c(c2)O[C@@H](CN(C)S(=O)(=O)c2ccccc2F)[C@H](C)CN([C@@H](C)CO)S3(=O)=O)c1 | -72 | 5 | 123* | 109* | 98* | 23 | 42*
C[C@@H]1CN([C@H](C)CO)C(=O)c2cc(NC(=O)Nc3ccc(F)cc3)ccc2O[C@@H]1CN(C)Cc1ccc(-c2ccccc2)cc1 | 7 | 69 | ? | 95* | 89 | 111* | 106*
C[C@@H]1CN([C@@H](C)CO)C(=O)c2cccc(NC(=O)NC3CCCCC3)c2O[C@@H]1CN(C)Cc1ccc(Oc2ccccc2)cc1 | -65 | 17 | 74 | . | . | . | .
COCC#Cc1ccc2c(c1)O[C@H](CN(C)Cc1ccccc1)[C@H](C)CN([C@@H](C)CO)S2(=O)=O | -32 | 2 | 48 | . | . | . | .
CC(C)C(=O)Nc1ccc2c(c1)C(=O)N(C)[C@@H]1CC[C@H](CC(=O)NCc3ccc(F)cc3)O[C@H]1CO2 | -3 | 3 | -29 | . | . | . | .
CCN(C[C@H]1N[C@H](CO)[C@H]1c1ccc(C2=CCCC2)cc1)C(=O)c1cccnc1 | 10 | 5 | -13 | . | . | . | .
COc1cccc(NC(=O)N(C)C[C@@H]2Oc3cc(C#Cc4ccc(F)cc4)ccc3S(=O)(=O)N([C@@H](C)CO)C[C@@H]2C)c1 | -86* | 5 | 98* | 102* | 107* | 45* | 20
OC[C@H]1[C@H](c2ccc(C#CC3CC3)cc2)[C@H]2CN(CCC(F)(F)F)CCCCN21 | 1 | 19 | 98* | 111* | 32 | 34 | 106*
COc1cccc(-c2ccc3c(c2)O[C@@H](CN(C)C(=O)C2CC2)[C@H](C)CN([C@H](C)CO)S3(=O)=O)c1 | -31 | . | 71 | . | . | . | .
CC(C)CC#Cc1ccc2c(c1)O[C@H](CN(C)Cc1ccc3c(c1)OCO3)[C@@H](C)CN([C@@H](C)CO)S2(=O)=O | -63 | 23 | 65 | . | . | . | .
O=C(N[C@H]1CC[C@H](CCNC(=O)c2ccccc2F)O[C@H]1CO)c1cnccn1 | 4 | . | 7 | . | . | . | .
CCC(=O)N(C)C[C@@H]1Oc2cc(-c3ccc(C#N)cc3)ccc2S(=O)(=O)N([C@H](C)CO)C[C@H]1C | -7 | -7 | 48 | . | . | . | .
